Data as given in PubChem BioAssay AID376 (PDSP, 2006).
Out of some 2,000 compounds screened, about 250 (12%) were called active. The sample as a whole holds a higher share of actives than the screen did. A number with no mark means an inactive call. Rule as the data show it: active = hERG blockade below about -20% or above about 20%; inactive = in between.

target: Voltage-gated inwardly rectifying potassium channel KCNH2 (Homo sapiens) (UniProt Q12809); experiment: modulators of KCNH2 ion channel function, cellular (AID 376); conditions: hERG-expressing cells, channel activity single-concentration screen; concentration not given here;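 also: 0% = buffer alone and 100% = reference blocker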
Sequence (Q12809 whole entry, looked up): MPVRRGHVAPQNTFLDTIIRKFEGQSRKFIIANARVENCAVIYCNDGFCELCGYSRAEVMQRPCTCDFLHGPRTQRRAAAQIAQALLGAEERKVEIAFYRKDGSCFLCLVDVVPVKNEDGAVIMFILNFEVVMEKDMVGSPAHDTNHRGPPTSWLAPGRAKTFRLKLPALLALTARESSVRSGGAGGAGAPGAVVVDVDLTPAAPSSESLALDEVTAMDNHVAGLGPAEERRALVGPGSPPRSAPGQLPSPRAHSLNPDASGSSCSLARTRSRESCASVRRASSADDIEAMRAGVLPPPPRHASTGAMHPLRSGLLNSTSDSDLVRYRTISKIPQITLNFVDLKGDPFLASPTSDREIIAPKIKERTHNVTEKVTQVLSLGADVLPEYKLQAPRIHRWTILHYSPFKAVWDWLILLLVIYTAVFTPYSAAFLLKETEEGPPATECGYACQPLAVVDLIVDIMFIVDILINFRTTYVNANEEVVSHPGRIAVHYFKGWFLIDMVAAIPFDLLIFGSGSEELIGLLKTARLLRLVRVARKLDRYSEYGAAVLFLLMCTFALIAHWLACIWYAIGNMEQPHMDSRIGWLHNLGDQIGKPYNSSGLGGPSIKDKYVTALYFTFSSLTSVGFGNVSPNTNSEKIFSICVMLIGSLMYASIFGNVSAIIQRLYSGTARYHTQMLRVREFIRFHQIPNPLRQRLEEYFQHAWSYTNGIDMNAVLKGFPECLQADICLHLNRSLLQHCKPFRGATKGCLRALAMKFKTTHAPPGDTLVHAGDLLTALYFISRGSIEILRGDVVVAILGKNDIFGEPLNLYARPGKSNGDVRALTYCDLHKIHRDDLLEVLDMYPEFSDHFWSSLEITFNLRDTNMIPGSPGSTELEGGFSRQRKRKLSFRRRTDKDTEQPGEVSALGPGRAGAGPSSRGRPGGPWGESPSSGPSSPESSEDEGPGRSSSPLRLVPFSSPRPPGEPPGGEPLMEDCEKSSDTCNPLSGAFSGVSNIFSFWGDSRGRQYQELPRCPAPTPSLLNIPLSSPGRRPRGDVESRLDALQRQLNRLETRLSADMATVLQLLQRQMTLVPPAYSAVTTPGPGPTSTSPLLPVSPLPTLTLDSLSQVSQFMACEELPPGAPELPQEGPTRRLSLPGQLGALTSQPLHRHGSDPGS

Compound | hERG blockade
CC(C(=O)c1ccncc1)c1ccccn1 (configuration not stated) | -1.76%
CN(C)CN1CSC(=S)N(CN(C)C)C1 | -7.7%
Nc1nc2nc3c(nc2c(=O)[nH]1)CN(c1ccc(C(=O)O)cc1)C3=O | -6.18%
Cc1cc(=O)[nH]c(N=C(N)Nc2ccc(Cl)cc2)n1 | -17.7%
O=C(O)c1ccc(C(=O)O)c(C(=O)Nc2ccc3c(c2)Cc2ccccc2-3)c1 | -3.35%
Cn1c(=O)c2c(nc(NCCNc3nc4c(c(=O)n(C)c(=O)n4C)n3C)n2C)n(C)c1=O | -7.81%
NCCSCCc1ccccc1 | -4.22%
Fc1cccc(F)c1C(Nc1nncs1)Nc1nncs1 | -2.76%
S=C1NCN2CCN(CC2)CNC(=S)C(=S)NCN2CCN(CC2)CNC1=S | 17.9%
N#CC(N=Nc1ccccc1C(=O)O)C(N)=O (configuration not stated) | -0.342%
O=C(O)C1C2CCC(O2)C1C(=O)Nc1cccc2cccnc12 (configuration not stated) | -5.21%
O=C(O)C1C(C(=O)Nc2ccc3c(c2)Cc2ccccc2-3)C2(Cl)C(Cl)=C(Cl)C1(Cl)C2(Cl)Cl (configuration not stated) | 10.6%
NC(=O)NC(=O)C1CCCCC1C(=O)O (configuration not stated) | -24.9% (active)
NS(=O)(=O)c1ccc(NCc2cnc3ccccc3c2)cc1 | -4.82%
C[N+](C)(N)Cc1nc(-c2ccc(Cl)cc2)no1 | 1.91%
C[N+]1(CCCC[N+]2(C)CCCCCCC2)CCCCCCC1 | 13.6%
COc1ccc2cc(C(=O)CCC(=O)O)ccc2c1 | -0.161%
CCOc1ccccc1C=C(C#N)C(N)=O | -12.6%
O=C1c2ccccc2-c2ccc(N=[N+]([O-])c3ccc4c(c3)C(=O)c3ccccc3-4)cc21 | -2.94%
CC(=O)OC1CCC2(C)C(=CCC3C2CCC2(C)C(C(C)C(=O)O)CCC32)C1 (configuration not stated) | -4.67%
CC12CCC3c4ccc(O)cc4CCC3C1CCC2OP(=O)(O)O (configuration not stated) | -3.7%
OCC(CCc1c[nH]c2ccccc12)c1c[nH]c2ccccc12 (configuration not stated) | 53.3% (active)
O=C(NCc1cccs1)OC1CC2CCC1C2 (configuration not stated) | -2.2%

Compound | hERG blockade
O=CN1CCN(CC(O)CN2CCCCC2)CC1 (configuration not stated) | -4.54%
O=S(=O)(O)c1cc(N=Nc2cccc3ccccc23)c(O)c2ncccc12 | 10.6%
O=C(c1nc2ccc([N+](=O)[O-])cc2[nH]c1=O)C(O)c1ccc2c(c1)OCO2 (configuration not stated) | -14.1%
N=C(N)c1ccc(N=Nc2c(O)ccc3c2[nH]c2ccccc23)cc1 | -25.6% (active)
NN=C1CC(=O)NC(=O)N1 | -9.37%
Cc1ccc(CSC(N)=Nc2ccccc2)cc1C | 14.3%
O=[N+]([O-])c1ccc(Cl)c(CNc2ncnc3c2ncn3C2CCCCO2)c1 (configuration not stated) | 7.11%
O=C(O)CCC1(C(=O)O)CCC(=O)c2ccccc21 (configuration not stated) | 6.22%
N=C(N)SCc1cc(Cl)cc(Cl)c1O | 12.3%
Ic1ccc2c(c1)N(c1ccccc1)c1cc(Nc3ccc4nc5ccc(I)cc5[n+](-c5ccccc5)c4c3)ccc1N2 | 30.3% (active)
Nc1nc(N)c(CCCCc2ccccc2)c(N)n1 | 26.6% (active)
Cc1cc(Nc2ccc(N=Nc3ccc(O)c4ncccc34)cc2)nc(C)n1 | 7.41%
NC1=C(O)C(=O)C(c2c[nH]c3ccc(OCc4ccccc4)cc23)O1 (configuration not stated) | 12.8%
C[N+](C)(C)c1ncnc2c1ncn2C1CCCCO1 (configuration not stated) | -24.9% (active)
NCCCc1c(-c2ccccc2)nc(N)[nH]c1=O | -2.69%
Cc1cccc2c1Oc1ccccc1C2NC(=O)c1ccc([N+](=O)[O-])cc1 (configuration not stated) | 32.2% (active)
O=S(=O)(O)c1cc(O)c2c(O)c(N=Nc3cccc4ccccc34)c(S(=O)(=O)O)cc2c1 | 9.29%
COc1ccc(CC[N+]2(C)COc3cc4oc(=O)cc(C)c4cc3C2)cc1OC (configuration not stated) | 11%
CN(C)c1ccc(C(=C2C=CC(=[N+](C)C)C=C2)c2ccccc2)cc1 | 40.6% (active)
O=C(O)C1C2C=CC(O2)C1C(=O)NCc1cccnc1 (configuration not stated) | 5.66%
CC1Oc2ccc(C(=O)CC(C(=O)O)c3ccc4c(c3)OCO4)cc2O1 (configuration not stated) | -27.6% (active)
Cc1cc2c(cc1C)NC1=C(N2)OC(c2c[nH]c3ccc(COc4ccccc4)cc23)C1=O (configuration not stated) | -6.35%
Cc1cn(CCC(N)C(=O)O)c(=O)[nH]c1=O (configuration not stated) | 2.71%

Compound | hERG blockade
NCC(=O)Nc1ccccc1 | 5.81%
COc1ccc(OC)c(-c2cc(C(=O)O)c3cc4ccccc4cc3n2)c1 | -16.1%
CC(CCC(=O)O)C1CCC2C3C(O)CC4CC(O)CCC4(C)C3CC(O)C12C (configuration not stated) | 5.61%
O=C(O)C(Cc1cn[nH]n1)=NO | 7.89%
c1cc(-c2sc(-c3ccncc3)c(-c3ccncc3)c2-c2ccncc2)ccn1 | 22.4% (active)
CN(C)CCCC1c2ccccc2Oc2ccc(C(F)(F)F)cc21 (configuration not stated) | 32.9% (active)
Oc1c(Cl)cc(C(c2cc(Cl)c(O)c(Cl)c2)C(c2cc(Cl)c(O)c(Cl)c2)c2cc(Cl)c(O)c(Cl)c2)cc1Cl | 25.7% (active)
c1ccc2c(c1)-c1nc3ccccc3cc1C2N1CCOCC1 (configuration not stated) | -9.86%
CCOC(=S)SCC(=O)O | 0.925%
O=C(O)Cc1cccc2c(=O)cc(-c3ccccc3)oc12 | -7.46%
C[n+]1cccc(C=Cc2ccc3cccc(O)c3n2)c1 | 48.1% (active)
O=C(O)CN(CC(=O)O)c1ccccc1 | -27.7% (active)
CSC12C(=O)CC3(C)C(CCC3(O)C(=O)CO)C1CCC1=CC(=O)CCC12C (configuration not stated) | 3.28%
S=C1NC(c2ccccc2)NC(c2ccccc2)S1 (configuration not stated) | 8.24%
CC(C)c1ccccc1S(=O)c1ccccc1C(C)(C)O (configuration not stated) | -9.35%
CCCCCC(O)C1C(=O)OC(C)C(O)C=CC=CC=CC=CC=C(C)C(O)CC(O)CC(O)CC(O)CC(O)CC(O)CC1O (configuration not stated) | -9.84%
C=CCSc1nc2ccccc2c(=O)n1Cc1ccco1 | 3.62%
Cc1cc2ccc(OC(=O)c3ccc(N=C(N)N)cc3)cc2oc1=O | 13.7%
CCCCNS(=O)(=O)c1n[nH]c(=O)[nH]c1=O | -14.2%
O=C1c2cccc([N+](=O)[O-])c2C(=O)N1c1ncn[nH]1 | 24.2% (active)
CC(=O)Nc1ccccc1C=C1c2ccccc2-c2ccccc21 | -13.9%
